Reference: the supplement of paper PMC11417369
± gives the standard deviation of the averaged measurements. The full ranking holds about 25,000 sequences; the median of “ln(normalized median fluorescence intensity)” is about 8.6, and the highest 2% start at about 10. This is one part of a sample in which the highest values are shown more often than they occur.

System: PfAP2-EXP AP2 domain (GST-tagged)
Test: gcPBM binding intensity (ln(normalized median fluorescence intensity)); higher = stronger DNA binding
Outline: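 Alexa488 anti-GST antibody, scanned at 488 nm, detected GST-tagged P. falciparum DNA-binding domains that had been expressed in E. coli and incubated for 1 h on an Agilent 4 × 180k array. The array carried primer-extended double-stranded 36-bp intergenic genomic probes and negative controls. Binding intensity is the highest Masliner-normalised natural-log median intensity across replicate spots of either orientation of each probe.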

Sequence | gcPBM binding intensity (ln)
AACGAAATCATCAAGTGTACTAGTTTATTATTAATA [XGTACX_site6161] | 8.38 ± 0.42
AAAAAAAAAGATCACACACACATAAATATAAACAAA [CACACA_site5285] | 8.48 ± 0.26
TTATTATATAAAATAAATAACAAAAAAAATAAAATA [GTGCAC_negctrl_site548] | 8.45 ± 0.43
AATAAAAATAAAAATTGTACACTTTTTTAATATTTA [XGTACX_site892] | 8.11 ± 0.25
TATTATTGTTGTTCATGTACACACTATAATAAAAGC [XGTACX_site8957] | 8.64 ± 0.4
AATAAAATACAAAAATGTACAAATATAATATACATA [XGTACX_site279] | 8.34 ± 0.28
TCAAAAATAAAGATCACACATATATATATATATATA [CACACA_site4381] | 10.2 ± 0.35
TATAAATAAAAACACACACACACATATATATATATA [CACACA_site2268] | 9.99 ± 0.39
CTGAAATTAACAAAAGTGCATAAAAATAAAAAATAT [GTGCAC_site9652] | 8.99 ± 0.29
ACATTATATAAAATATGTACACATAAATAAATAAAT [XGTACX_site5031] | 8.73 ± 0.41
AAGAAAAAAAAAAAAACACACATATATATATATATA [CACACA_site2027] | 10.2 ± 0.13
ATGCACATTTATAAAAGTACATGTATGTAATATGTT [XGTACX_site830] | 8.77 ± 0.33
GTAATATATACAAAATGTACAAAACAATAACATGAT [XGTACX_site8575] | 8.8 ± 0.39
CATATTTTGAACTTCACACATATATATATATATATA [CACACA_site4228] | 10.2 ± 0.3
AACATATTTATGATGTGTACCTACATAATAGAATTT [XGTACX_site141] | 8.38 ± 0.32
ATATATATATATATAGTGCACATTTATATAATTATT | 10.3 ± 0.17
TGCATTTTCCTATTTGCATGCAATTAAAATATAGAA [TGCATGCA_site862] | 10.2 ± 0.24
AAAAATACCTTATATATACACACTATGTTTTTCTTT [CACACA_site1192] | 8.71 ± 0.28
AAAAATATATAAGAGAGTACATAAAATAAATTAATT [XGTACX_site1534] | 8.61 ± 0.41
TCCTTAAAAATCTAAAAAGAAAAAAACATATATTTT [GTGCAC_negctrl_site123] | 8.04 ± 0.45
TATATATATAAATACACACACACAAAAAAAAAAAAA [CACACA_site4930] | 8.6 ± 0.34
ATTATAACACCTCCCCCCCTTTTTTTATGAAGACCA [CACACA_negctrl_site1043] | 10.6 ± 0.18

Sequence | gcPBM binding intensity (ln)
AAAGGGATAACACCAAAAAAAATAAAAATAAAAATA [GTGCAC_negctrl_site680] | 8.61 ± 0.54
AAAAAAAAAAAAAAATATAAATATATATATATATAT [GTGCAC_negctrl_site28] | 10 ± 0.28
ATTTATTGACTATTTACACACATATTTATTATAATA [CACACA_site1624] | 8.9 ± 0.52
TATTGTATCCTTAATGCATGCACCAAATAAAAAAAG [TGCATGCA_site541] | 10.21 ± 0.064
TTATATTAAACAAACACACACATATATATATATATA [CACACA_site2382] | 10.1 ± 0.47
TTTATTTTGTAGTGTACACATATATATATATATATA [CACACA_site5843] | 10.3 ± 0.36
TGTGCACGCATATACACACACAAATACAATGATAAA [CACACA_site6656] | 8.65 ± 0.36
GAGAAATGGGGACACACACACATATTATATATATAT [CACACA_site4943] | 9.71 ± 0.2
GTATGTTTAATTTTAGTGCAATTATAAATATTTTAA [GTGCAC_site9531] | 8.62 ± 0.18
AAAAAAAATTAAAATAAAATATAAATATAAAATATA [GTGCAC_negctrl_site714] | 8.23 ± 0.24
ATTATATAATTGTCTTCACACACACCGATATATATA [CACACA_site8883] | 8.93 ± 0.51
AATCAAAACATTAAAAAGAAAAAATATATATATATA [CACACA_negctrl_site366] | 10.2 ± 0.26
ATAATATTATTATAATGTACATATTTCGATATAAAT [XGTACX_site8808] | 8.61 ± 0.42
TAATTTCTTTAGGGGGTGCTTTTATAGTTTTTATTA | 10.4 ± 0.54
CATACACAGAAACACACACACATATATACATATATA [CACACA_site1094] | 8.59 ± 0.56
TTTTTTTTTTTTTTTACACACAAATGTATACTATAT [CACACA_site1787] | 8.46 ± 0.43
TCGAATATCTTATAGGTGCATCATAAATACATATGT | 8.69 ± 0.28
ATATTCATATATACTTCACACACATTTTATCATTCA [CACACA_site8784] | 8.71 ± 0.39
AATATAATATAATGCACACATAAAACAAAAAAAAAA [CACACA_site3012] | 8.82 ± 0.47
GATCTATATATCATTACACACTTGAATTACTTAAAA [CACACA_site21] | 8.49 ± 0.36
AACACAAGAACAGAACGTACACACACATATATATAT [XGTACX_site7347] | 9.76 ± 0.16
AAATAAAAAGTAAAGCGTACAAATGATCAAATAATA [XGTACX_site7898] | 9.04 ± 0.53
